GLP-1R inv ag: inverse agonists of human GLP-1 receptor | AID 624417 | hit rate 1.6% among 410,000 | Potency, µM (series often up to 38.3 µM), without a hit: top-dose activity change, negative = inhibition, hits mostly inhibitors | P43220 | HEK293 GLP-1R CRE-luciferase, luminescence, 24 h; GLP-1R form is constitutively active; note: potency is the fitted concentration of half-maximal effect; % is set by controls: 0 for no effect and ±100 for the full control effect; nearly all actives have a fitted effect of over 55% in size
Target sequence (P43220 whole entry, looked up): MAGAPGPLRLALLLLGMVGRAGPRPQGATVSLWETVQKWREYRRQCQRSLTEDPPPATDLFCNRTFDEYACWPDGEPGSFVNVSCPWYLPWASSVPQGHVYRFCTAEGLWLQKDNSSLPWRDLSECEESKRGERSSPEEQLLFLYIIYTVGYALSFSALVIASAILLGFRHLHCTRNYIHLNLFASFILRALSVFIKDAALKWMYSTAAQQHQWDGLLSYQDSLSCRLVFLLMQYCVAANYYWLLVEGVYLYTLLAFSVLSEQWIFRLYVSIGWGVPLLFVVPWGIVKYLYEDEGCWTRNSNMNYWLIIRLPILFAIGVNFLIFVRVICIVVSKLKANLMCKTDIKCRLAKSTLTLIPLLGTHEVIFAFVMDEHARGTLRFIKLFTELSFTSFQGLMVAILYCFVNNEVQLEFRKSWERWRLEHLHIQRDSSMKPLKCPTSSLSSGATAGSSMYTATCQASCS
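Assay principle: reduced luminescence from a cAMP-responsive reporter in HEK293 cells co-expressing a constitutively active GLP-1R. Conditions: 24 hr compound incubation, 37 deg C, 5% CO2.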
TRHR ag: activates the human TRH receptor. activation, % at 2 µM. AID 493084. TRHR cells, calcium flux fluo-8, FDSS agonist mode. P34981. hit rate 0.18% among 360,000; in the data active = activation above about 30%; note: 0% is about no effect
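Fluo-8-loaded TRHR cells; 10 s baseline, compound added, kinetic Ca2+ fluorescence read 1/s, agonist mode.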
GLP1R cytotox: cytotoxicity counter-screen for GLP-1 receptor inverse agonists. HEK293 cAMP-luciferase reporter cells, luminescence, 24 h. Potency, µM (series often up to 38.3 µM), for the others: top-dose activity change, negative = inhibition, usual class: inhibitors. hit rate 0.13% among 410,000. AID 624418;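 note: loss of luciferase light is scored as toxicity; potency is the fitted concentration of half-maximal effect; % is set by controls: 0 for no effect and ±100 for the full control effect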
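MLSMR compounds, 24 hr on cells at 37 deg C/5% CO2; luminescence after luciferase reagent (12 min RT). Inhibition counted as the undesired cytotoxic outcome.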
GLP1R ag: activates the human GLP-1 receptor | HEK293 GLP-1R CRE-luciferase, luminescence, 4-6 h; cells express a hypersensitive GLP-1R form | Potency, µM (series often up to 45.6 µM), for inactives: top-dose activation, most hits filed as activators | hit rate 0.007% among 380,000; note: potency is the fitted concentration of half-maximal effect; % of control where 0% means no effect
TRHR PAM: TRH receptor (human) allosteric enhancement | P34981 | TRHR cells, fluo-8 calcium fluorescence, EC20 TRH enhancement | enhancement, % at 2 µM | hit rate 0.66% among 360,000 | AID 493056; in the data active = enhancement above about 30%; note: 0% is about no effect
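TRHR-expressing cells loaded with fluo-8 calcium dye were read kinetically (ex 480/em 530) during compound addition, then stimulated with an EC20 of TRH (10 nM final). Enhancement of the Gq-mediated intracellular calcium response was scored.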
PTHR1 agonist: agonists of human PTHR1 parathyroid hormone receptor; Potency, µM (doses to about 115 µM), without a hit: at the highest dose activation, most hits filed as activators; hit rate 0.075% among 410,000; HEK293 GP2 PTHR1 cells, GloSensor cAMP luminescence, 1 h; Q03431; note: potency is the fitted concentration of half-maximal effect; nearly all actives have a fitted effect of over 55% in size
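HEK-293-derived GP2 cells expressing PTHR1 and a GloSensor cAMP reporter, 3,000/well, plated overnight, given luciferin plus IBMX (each 0.5 mM as added) for 1 h at 37 °C, then compound for 1 h at 37 °C. Luminescence was read after 15 min at room temperature.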
An asterisk follows results filed as active; i = inactive; u = inconclusive; x = not tested or not shown; ! = not confirmed by another sample; [ ] = remark or other dose. Rows were chosen to be rich in hits. Some 2.4% of all compounds tested hit in one or more screens of this group. Unless noted, calls come from the whole dose curve; as a rule, active = well fitted curve in the direction sought with a large enough effect; inconclusive = small, poorly fitted or top-dose-only effect, or another doubt; inactive = no such curve, though single readings can be large; an effect the other way counts as inactive or inconclusive.

SMILES	GLP-1R inv ag	TRHR ag	GLP1R cytotox	GLP1R ag	TRHR PAM	PTHR1 agonist
CC(C)Cc1ccc(C(=O)NCc2ccc3c(c2)OCO3)o1	-26%	-1	1%	8%	-15	-53%
CC(Nc1nc(-c2ccncc2)nc2ccccc12)c1ccccc1 (configuration not stated)	7.1µM*	0	11%	u	-3	-4%
Cc1ccc(OCCCC(=O)Nc2ccc(Cl)c(S(=O)(=O)N3CCOCC3)c2)cc1	11µM*	0	-2%	-4%	-7	-46%
COc1ccc(Oc2ccccc2/C=N/O)cc1	1µM*	0	8%	2%	1	-31%
Cc1ccc(NC(=O)CN(C)C(=O)c2cccc(S(=O)(=O)N3CCc4ccccc43)c2)cc1	11µM*	0	-7%	-6%	-6	-19%
COc1ccc(S(=O)(=O)N(CCc2ccccc2)CC(=O)Nc2cc(Cl)ccc2C)cc1	7%	3	-4%	x	-4	-24%
CC1CCc2c(sc3nc(C4CC4)nc(N4CCN(C(=O)c5ccco5)CC4)c23)C1 (configuration not stated)	5.6µM*	x	u	-4%	x	-34%
Cc1cc(Nc2ccccc2)c2c([N+](=O)[O-])cc(C)c(C)c2n1	1%	-1	-4%	-1%	39*	-6%
CCOC(=O)c1cn2nc(N3CCCCC3)ccc2n1	u	0	8%	-4%	1	-15%
CC1(C)CC2CC(C)(CN2/C=N/c2sc3c(c2C#N)CC(C)(C)NC3(C)C)C1 (configuration not stated)	1.1µM*	1	u	17%	9	11%
COc1ccc(Cn2c(O)c(C=Nc3ccccc3)c3ccccc3c2=O)cc1	7%	1	61%	11%	-4	i
Cc1ccc(S(=O)(=O)N2CCOC23CCN(C(=O)c2ccc(Cl)cc2Cl)CC3)cc1	u	1	-2%	10%	32*	-27%
CCN1CC(CN(C)Cc2nc(-c3ccc(OC)c4ccccc34)oc2C)CC1=O (configuration not stated)	10µM*	0	u	15%	1	-2%
CCOc1ccc(C(O)(c2ccccc2)C(CN2CCCC2)c2ccccc2)cc1 (configuration not stated)	u	1	-16%	11%	6	i
c1ccc(C(c2ccccc2)N2CCN(Cc3nnnn3C3CCCC3)CC2)cc1	7.9µM*	0	-8%	-27%	-11	i
Cc1ccc(C(=O)N2CCN(Cc3ccc4c(c3)OCO4)CC2)c(Cl)c1	6.3µM*	0	8%	8%	0	-27%
C=CCCN(C1CCCC1)S(=O)(=O)c1ccccc1Br	u	-1	6%	3%	-3	3%
CCOc1ccc(C(=O)OC2CCN(C)CC2)cc1	4µM*	4	3%	1%	-6	i
O=C(NC1(C(F)(F)F)NC(=O)N(CCc2ccccc2)C1=O)c1ccc(Cl)cc1 (configuration not stated)	u	0	-5%	-4%	-10	i
COc1ccc(/C=N/Nc2nc(Nc3ccccc3)nc(N3CCCCC3)n2)c(OC)c1	u	0	5µM*	3%	-2	-24%
Cc1cc(S(=O)(=O)N(Cc2ccc(C(C)C)cc2)CC2CCCO2)ccc1-n1cnnn1 (configuration not stated)	u	0	-4%	9%	-9	-35%[57.5 µM]
Cc1ccc(/C=C/C(=O)Nc2ccc([N+](=O)[O-])cc2)o1	77%	-1	-4%	-7%	-2	i
Cc1ccc(C2=NN(C(=O)CCl)C(c3cccs3)C2)o1 (configuration not stated)	3.2µM*	0	u	10%	-2	-30%
O=C(NCc1ccc2c(c1)OCO2)c1cc(-c2ccncc2)nc2ccccc12	u	0	-13%	7%	3	-13%
CCOc1ccc(NC(=O)CN(C)C(=O)CCCn2c(=O)oc3ccccc32)cc1OCC	19%	0	2%	-1%	38*	-21%
SMILES	GLP-1R inv ag	TRHR ag	GLP1R cytotox	GLP1R ag	TRHR PAM	PTHR1 agonist
Cc1ccc(C)c(OCC(O)CN2CCc3ccccc3C2)c1C (configuration not stated)	8.9µM*	0	-1%	19%	10	-27%
Cc1nnc(SCC(=O)Nc2ccc(S(=O)(=O)N3CCCC3)cc2)n1N	-1%	0	-7%	-9%	2	i
COC(=O)c1ccccc1NC(=O)Cc1nc(-c2ccc(OC)cc2)no1	-9%	-2	-3%	x	4	50µM*
Cc1ccc(-n2nc3c(=O)n(CC(=O)c4ccc(F)cc4)nc(C)c3c2C)cc1	u	-2	24%	-2%	-6	-71%
Cc1ccc(C(=O)NCCCNC(=O)c2ccco2)cc1	2%	0	-5%	14%	-9	i
O=C(NC(c1ccc(F)cc1)c1ccc2ccccc2n1)C1CCN(CCOc2ccc(Cl)cc2Cl)CC1 (configuration not stated)	u	x	11µM*	-6%	x	i
CCc1ccc(-n2c(N3CCN(c4ccc(F)cc4)CC3)nc3ccccc3c2=O)cc1	11µM*	0	1%	x	8	i
COc1ccc(OC)c(CC(=O)NC(c2ccccc2)c2ccccc2)c1	-3%	-2	-16%	14%	-5	-18%
Cc1ccc(NC(=O)c2sc3nc(C)nc(N4CCN(c5ccccn5)CC4)c3c2C)c(C)c1	11µM*	0	-25%	-1%	-2	-14%
O=C(Nc1c(-c2ccccc2)nc2ccccn12)c1cccc(F)c1	10µM*	2	-7%	3%	-2	3%
COc1ccc(CNCc2cn(-c3cccc(F)c3)nc2-c2ccc(C)o2)cc1	u	0	8%	-5%	-4	u
Cc1ccc(-c2cc3nc(C)cc(NCc4ccco4)n3n2)cc1	0%	0	3%	5%	0	-20%
CCC1CN(S(=O)(=O)c2cc(-c3cc(C)no3)ccc2C)c2cc(Cl)ccc2O1 (configuration not stated)	4%	0	3%	x	7	i
CN1CCN(c2ccc3c(c2)C2CC3CCN2C(=O)OCc2ccccc2)CC1 (configuration not stated)	10µM*	x	0%	30%	x	i
Cc1ccc(C(=O)Cn2c(=N)n(CCN3CCOCC3)c3ccccc32)cc1	u	13	2.5µM*	5%	1	-9%
Cc1cccc(OCc2nc(C#N)c(NCc3ccc4c(c3)OCO4)o2)c1	11µM*	0	-5%	4%	-3	-13%[57.5 µM]
